Assay results from article PMC4336329 (PLoS ONE, 2015).
About 14,000 (4.5%) of roughly 310,000 compounds showed an effect of 50% or more. The effect is printed as a negative number. Only a selection was taken, and strong results are over-represented in it overall.

Biological target: human ether-à-go-go-related gene (hERG) potassium channel (human, UniProt Q12809)
Assay: primary screen, population patch clamp on CHO cells stably expressing hERG; higher = less effect of the substance
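Note: peak tail current of the secondary pulse compared with the same well before compound.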

human ether-à-go-go-related gene (hERG) potassium channel, sequence (Q12809 whole entry, looked up): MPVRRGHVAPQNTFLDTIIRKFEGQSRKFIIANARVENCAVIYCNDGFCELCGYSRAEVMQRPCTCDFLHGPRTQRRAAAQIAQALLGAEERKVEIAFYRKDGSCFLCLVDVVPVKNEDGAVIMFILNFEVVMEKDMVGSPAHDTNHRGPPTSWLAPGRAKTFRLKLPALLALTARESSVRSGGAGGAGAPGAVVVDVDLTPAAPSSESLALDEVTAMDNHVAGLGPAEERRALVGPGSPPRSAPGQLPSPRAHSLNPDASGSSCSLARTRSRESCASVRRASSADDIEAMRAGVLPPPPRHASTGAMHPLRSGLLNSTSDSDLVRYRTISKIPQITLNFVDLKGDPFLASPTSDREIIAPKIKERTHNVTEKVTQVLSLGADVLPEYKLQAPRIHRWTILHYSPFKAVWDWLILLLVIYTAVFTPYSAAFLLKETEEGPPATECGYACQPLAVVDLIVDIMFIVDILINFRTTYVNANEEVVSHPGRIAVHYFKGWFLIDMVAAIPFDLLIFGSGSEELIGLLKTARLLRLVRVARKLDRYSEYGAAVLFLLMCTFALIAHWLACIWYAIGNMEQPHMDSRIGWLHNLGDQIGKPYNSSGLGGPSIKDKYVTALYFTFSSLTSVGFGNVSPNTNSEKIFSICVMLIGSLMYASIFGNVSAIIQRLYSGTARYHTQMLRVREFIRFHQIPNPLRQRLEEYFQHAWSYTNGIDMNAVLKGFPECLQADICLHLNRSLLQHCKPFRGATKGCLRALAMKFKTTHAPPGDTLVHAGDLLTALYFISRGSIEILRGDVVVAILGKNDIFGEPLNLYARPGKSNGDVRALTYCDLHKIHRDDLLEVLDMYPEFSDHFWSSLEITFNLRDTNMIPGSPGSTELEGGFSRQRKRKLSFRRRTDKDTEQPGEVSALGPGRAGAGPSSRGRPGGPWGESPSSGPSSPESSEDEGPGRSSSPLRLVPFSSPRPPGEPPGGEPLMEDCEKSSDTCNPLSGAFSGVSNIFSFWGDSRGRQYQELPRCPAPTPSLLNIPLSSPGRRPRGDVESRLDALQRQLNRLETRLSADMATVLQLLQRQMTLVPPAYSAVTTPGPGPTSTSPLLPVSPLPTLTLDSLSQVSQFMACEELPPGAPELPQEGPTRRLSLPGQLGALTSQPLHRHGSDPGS

SMILES	hERG current change (%, negative = inhibition) at 10uM [%]
CC(C)C(=O)Nc1ccc(S(=O)(=O)N2CCC(c3nc4ccccc4[nH]3)CC2)cc1	-42.7
COc1ccc(CNC(=O)CN(C(=O)c2csnn2)c2ccc(F)cc2)cc1	-5.15
CCNCc1nc2cc(Cl)ccc2c(=O)[nH]1.Cl	4.64
Cc1csc(Nc2ccc(Cl)cc2)[n+]1-c1ccc(Cl)cc1.[Br-]	14.9
COc1ccc2c(c1)CCCN2S(=O)(=O)c1ccc(Cl)cc1	9.65
O=C(CSc1nnnn1-c1ccccc1)NCC1(N2CCOCC2)CCCCC1	-21.3
Fc1ccc(-n2cc(-c3ccccc3)[n+]3c2SCC3)cc1.[Br-]	-22.7
OCC1(Cc2ccccc2C(F)(F)F)CCN(Cc2cccc3cnccc23)CC1	-11
CC1(C)C(=O)N(CCN2CCC(C(=O)c3ccc(F)cc3)CC2)c2ccccc21.Cl	-70.5
CCc1cccc(NC(=O)CNC(=O)N2CC(=O)Nc3ccccc32)c1	-8.55
Cc1occc1-c1nnc(SCC(=O)NCC2CCCO2)n1C (centres unmarked)	-2
NC(=O)c1ccc(NC(=O)CSc2nnc(-c3ccc4c(c3)OCO4)o2)cc1	2.05
COc1ccc(NC(=O)c2ccccc2[N+](=O)[O-])cc1	9.48
O=C(Cc1ccc(F)cc1)OCC(=O)c1cc2ccccc2o1	-2.43
O=C(COC(=O)c1ccc(Br)cc1)Nc1cccnc1Cl	-3.51
COc1ccc(-n2c(SCC3CNC(=O)O3)nnc2-c2ccc(Cl)cc2)cc1 (centres unmarked)	-54.8
CCc1ccc(CN(C)C(C)C(=O)NCc2ccccc2)cc1 (centres unmarked)	-23.5
COC(=O)C1C(O)CCC2CN3CCc4c([nH]c5ccccc45)C3CC21 (centres unmarked)	-21.1
CN(CCC#N)C(=O)COC(=O)c1ccccc1C(=O)c1ccc(Cl)c([N+](=O)[O-])c1	-0.749
O=C(NCCNC(=O)c1cnccn1)c1ccc(Cl)c(Cl)c1	-13.3
CC[n+]1c(/C=C/C=C/N(C(C)=O)c2ccccc2)sc2ccccc21.[I-]	-69.8
CC(=O)N1CCN(c2ccccc2NC(=O)Cc2ccc(Cl)cc2)CC1	-64.8
CCCc1n[nH]c(=O)c2c1nnn2Cc1ccccc1	4.86

SMILES	hERG current change (%, negative = inhibition) at 10uM [%]
CCOC(=O)N1CCN(c2nc(-c3cccc(OC)c3)cc(C(F)(F)F)n2)CC1	6.67
COc1ccc(CC(C)N2CCN(c3ccccc3OC)CC2)cc1OC (centres unmarked)	-62.1
O=C1CC2(CCN(C(=O)COc3ccc(F)cc3)CC2)Oc2ccccc21	-42.6
Cc1ccc[n+](C2C(c3ccc([N+](=O)[O-])cc3)C(C#N)=C([S-])NC2(O)C2CC2)c1 (centres unmarked)	0.00258
CCN1C(=NCc2cccc(Cl)c2)N[C@@H](c2cccc(F)c2)C(C(=O)OC)=C1C	-41.4
COc1ccc(C2CC(c3ccc(C)o3)=NN2C(C)=O)cc1 (centres unmarked)	7.14
COc1ccc(N2CCN(c3ncnc4scc(-c5ccc(C)cc5)c34)CC2)cc1	13
O=C(c1ccco1)N1CCCC(c2nc3c(nnn3Cc3ccccc3)c(=O)[nH]2)C1 (centres unmarked)	-8.47
Cc1ncc(CN2CCCC(C(=O)Nc3ccc(-c4cccc(F)c4)cc3)C2)cn1 (centres unmarked)	-73.2
CNC(=O)c1c(NC(=O)CCS(=O)(=O)c2ccccc2)sc(C)c1C	0.0126
CC(c1nnc(Sc2nnnn2-c2ccccc2)n1-c1ccc(F)cc1)N(C)C (centres unmarked)	3.57
COC(=O)C1C(=O)C2=C(CC1C)NC(=O)CC2c1ccc(F)cc1 (centres unmarked)	18.6
CC(C)(C)OC(=O)N1CCCN(C(=O)Nc2ccc(OC(F)(F)F)cc2)CC1	-22.6
Cc1cc(SCC(=O)NCCC2=CCCCC2)nc2ccccc12	-10.9
Cc1ccc(F)cc1NC(=O)c1sc2ncn(CC(=O)N3CCN(c4ccccn4)CC3)c(=O)c2c1C	-5.06
N#C/C(=C/c1ccc(-c2cc([N+](=O)[O-])ccc2Cl)o1)C(N)=O	1.62
CCOc1cccc(-c2c(C(=O)N/N=C/c3cccnc3)nnn2-c2nonc2N)c1	-54
Cc1ccc(-n2nc(C)c(/C=N/NC(=O)c3cccs3)c2Cl)cc1	5.12
COc1cc(CN2CCN(C(=O)c3ccccc3F)CC2)cc(OC)c1OC.O=C(O)C(=O)O	6.56
COc1ccc(OC)c(NS(=O)(=O)c2ccc3c(c2)n(C)c(=O)n3C)c1	-5.85
Cc1cc(C)cc(NC(=O)COC(=O)CN=C2NS(=O)(=O)c3ccccc32)c1	15.6
COc1ccc(/C(C)=N/NC(=O)Cc2ccc(Cl)cc2)cc1	14.6
OC1(c2ccc(Br)cc2)CN(c2ccccc2)C2=[N+]1CCS2.[Br-] (centres unmarked)	-19.5

SMILES	hERG current change (%, negative = inhibition) at 10uM [%]
Cc1ccc(NS(=O)(=O)c2cccc(C(=O)O)c2)cc1S(=O)(=O)N1CCCCC1	3.3
O=C(Nc1ccc2c(c1)CCC2)Nc1ccc2c(c1)OCO2	6.88
O=C1CC(c2ccccc2)CC(O)=C1C=NCCN1CCN(C(=O)Nc2ccccc2)CC1 (centres unmarked)	-64.4
COc1ccc(NS(=O)(=O)c2ccc(OCC(=O)N3CCOCC3)cc2)cc1Cl	8.46
CCC[N+](CC#Cc1ccccc1)(CCC)CC(=O)c1ccc(Cl)cc1	-67.4
CCOc1ccc(NC(=O)CN(C)C(=O)c2cc(-c3ccncc3)nc3ccccc23)cc1OCC	-58.6
COC(C(=O)Nc1ccnn1C1CCN(Cc2ccc(C)o2)CC1)c1ccccc1 (centres unmarked)	-2.65
O=C(NC1=NCCS1)c1cc2ccccc2o1	-23.8
COc1ccc(OCC(=O)Nc2ccc3c(c2)nc(CCN2CCOCC2)n3C)cc1	-41
C=CCSc1n[nH]c(-c2cccs2)n1	14.4
O=c1c2ccccc2nc(/C=C/c2ccco2)n1-c1ccccc1O	-13.3
O=C(Nc1nccs1)c1cc2sccc2n1Cc1ccc(Cl)cc1	-2.4
Cc1ccc2nsnc2c1NC(=O)c1ccc([N+](=O)[O-])o1	13.1
COc1ccc(OCC(=O)N2CCC(Cc3ccccc3)CC2)cc1	-36
Cc1cc(=O)[nH]c(SCC(=O)N(CCC#N)c2ccccc2)c1C#N	15.3
O=C(O)c1ccc(S(=O)(=O)c2ccc(Sc3ccc(C(=O)O)c(C(=O)O)c3)cc2)cc1	23.3
O=C1COc2ccc(S(=O)(=O)N3CCCCC3)cc2N1	20
Nc1ncc(CN2CCCC(C(=O)Nc3ccc(-c4ccco4)cc3)C2)cn1 (centres unmarked)	-17.8
O=C(c1ccco1)N1CCN(c2ccc([N+](=O)[O-])cn2)CC1	-57.7
O=C(N/C(=C/c1ccc(Br)cc1)C(=O)N1CCCCC1)c1ccccc1F	-40.7
NNC(=O)c1cccc(S(=O)(=O)Nc2cccc(C(F)(F)F)c2)c1	1.4
Cc1ccc(-c2ccc(=O)n(CC(=O)NCCN3CCCCC3C)n2)cc1 (centres unmarked)	0.96
OCc1csc(=Nc2ccccc2)n1-c1ccccc1	0.29

SMILES	hERG current change (%, negative = inhibition) at 10uM [%]
CCn1c(SCC(=O)Nc2nc3c(s2)CCCC3)nnc1-c1ccccc1	-56.2
Cc1ccc(CN2CCN(Cc3ccccc3-c3ccco3)CC2CCO)o1 (centres unmarked)	-22.3
CC(C)CCNC(=O)CN(Cc1ccccc1)C(=O)CCC(=O)Nc1ccccn1	-19.7
CC1(C)Cc2cccc(OCC(O)CNCc3ccccn3)c2O1.Cl (centres unmarked)	-25.1
CC1CCc2sc(C(=O)NCC(c3ccco3)N3CCCCC3)cc2C1 (centres unmarked)	-30.8
Cc1cc(C)n(CC(=O)NNC(=O)C2CC(=O)N(Cc3ccccc3Cl)C2)n1 (centres unmarked)	1.16
COc1ccc(C(CNC(=O)c2ccc(-c3ccccc3Cl)o2)N2CCOCC2)cc1 (centres unmarked)	-23.7
COc1ccc(C(=O)C2CCCN(Cc3c(O)cccc3OC)C2)cc1OC (centres unmarked)	-63.1
O=C(c1noc2c1CCCC2)N1CCc2c([nH]c3ccccc23)C1c1ccccn1 (centres unmarked)	-7.65
O=C(CSc1nnc(C2COc3ccccc3O2)o1)N1CCN(c2ccccc2)CC1 (centres unmarked)	8.03
O=C(NCC1CCCO1)c1ccc(Cl)c(S(=O)(=O)N2CCOCC2)c1 (centres unmarked)	12.7
CCCCNC(=O)Cn1cnc2ccc(S(=O)(=O)N3CCC(C)CC3)cc2c1=O	2.68
CCN(CC)c1ccc(CNCCc2ccc(F)cc2)cc1.Cl	-58.8
CCC(=O)Nc1cccc(NC(=O)c2cccc([N+](=O)[O-])c2)c1	-61.2
COc1ccc(OC)c(/C=C(\C)C(=O)c2c(C)cc(C)[nH]c2=O)c1	7.34
COc1ccc2cc(-c3ccccc3)c(=O)oc2c1	18
O=C(c1cnn2c(C(F)F)cc(-c3ccccc3)nc12)N1CCCc2ccccc21	-3.45
O=C(CNc1cccc(S(=O)(=O)N2CCOCC2)c1)Nc1cccc(Br)c1	-21.6
COc1ccccc1N1CCN(Cc2ccccc2)CC1.O=C(O)C(=O)O	-7.21
O=C(CCN1CCN(C/C=C/c2ccccc2)CC1)Nc1ccccc1F.O=C(O)C(=O)O	-75.1
